# Source: PubChem BioAssay (NCATS)
# Records with an inconclusive call do not appear. Active and inactive are the calls of the source. Unless noted, calls follow the shape of the dose curve; as a rule, active = well fitted curve in the direction sought with a large enough effect; inconclusive = small, poorly fitted or top-dose-only effect, or another doubt; inactive = no such curve, though single readings can be large; an effect the other way counts as inactive or inconclusive.
# Legend:
# [1] = target: Cytochrome P450 3A4 (Homo sapiens) (UniProt P08684); assay: qHTS Assay for Inhibitors and Substrates of Cytochrome P450 3A4 (AID 884); also: % is scaled to controls: 0 for no effect and ±100 for the full control effect; nearly all actives have a fitted effect of over 50% in size
# Cytochrome P450 3A4 (Homo sapiens), sequence (P08684 whole entry, looked up): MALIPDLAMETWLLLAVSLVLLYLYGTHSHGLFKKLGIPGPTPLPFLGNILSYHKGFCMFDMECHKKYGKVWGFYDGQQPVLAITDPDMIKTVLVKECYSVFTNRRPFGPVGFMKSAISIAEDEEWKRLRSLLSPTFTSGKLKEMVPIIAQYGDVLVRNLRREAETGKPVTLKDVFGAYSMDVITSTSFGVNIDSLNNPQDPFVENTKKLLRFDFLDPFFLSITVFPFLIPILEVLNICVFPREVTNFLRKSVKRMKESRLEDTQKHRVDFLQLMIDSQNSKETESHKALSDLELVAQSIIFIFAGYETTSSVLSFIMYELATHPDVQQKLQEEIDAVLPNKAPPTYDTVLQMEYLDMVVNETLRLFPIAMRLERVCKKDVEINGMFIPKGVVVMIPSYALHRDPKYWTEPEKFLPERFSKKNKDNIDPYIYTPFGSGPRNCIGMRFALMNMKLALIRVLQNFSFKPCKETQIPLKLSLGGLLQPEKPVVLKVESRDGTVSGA
# Summary of the method: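 Luminescent readout of luciferin produced by CYP3A4 (20 nM) dealkylation of Luciferin-PPXE, 25 uM (its KM). NADPH-driven reaction ran 60 min at RT after 10 min compound preincubation; data scaled to 57 uM ketoconazole as 100% inhibition.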
# [2] = Confirmation and Secondary Assay for Modulators of Hemoglobin Beta Chain Splicing at IVS2 654 locus (AID 910);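 also: HeLa cells stably carrying EGFP split by mutant beta-globin IVS2-654 intron; % of control where 0% means no effect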
# Summary of the method: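 HeLa cells stably expressing EGFP interrupted by β-globin IVS2-654 intron, seeded overnight in Opti-MEM/2% FCS, then treated 2 days at 37 °C. Restored splicing read as total peak GFP intensity per well by laser scanning cytometry (488 nm excitation, 500–520 nm emission); 500 nM antisense PNA as control.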
# [3] = Confirmation and Secondary Assay for Modulators of Hemoglobin Beta Chain Splicing at IVS2 705 locus (AID 930);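 also: HeLa cells stably expressing the EGFP-705 splicing reporter; GFP fluorescence per well restored by corrected splicing of the IVS2-705 intron in EGFP; % of control where 0% means no effect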
# Summary of the method: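 HeLa cells stably carrying EGFP interrupted by mutant beta-globin intron 2 (IVS2-705) treated 2 days at 37C with compound; 500 nM antisense PNA as control. Correct splicing read as total peak GFP intensity per well by laser-scanning cytometry.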
# [4] = qHTS Assay for Lipid Storage Modulators (AID 1519; calls by dose curve; as to activity change, negative = inhibition: % is scaled to controls: 0 for no effect and ±100 for the full control effect); details: Drosophila S3 cells, BODIPY lipid droplet/cell ratio, laser cytometry, cells loaded with oleic acid; for activity change, negative = inhibition: at 57.5 µM (top of the series)
# Summary of the method: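 Cells seeded at 5,000 per well were treated with compounds over a concentration series and loaded with oleic acid (400 uM, as added). Lipid droplet fluorescence (488 nm excitation, 500-530 nm channel) was read by laser-scanning cytometry and normalized to 20 uM Triacsin C.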
# [5] = target: Cytochrome P450 3A4 (Homo sapiens) (UniProt P08684); assay: qHTS Assay for Activators of Cytochrome P450 3A4 (AID 885); also: nearly all actives have a fitted effect of over 65% in size
# Summary of the method: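 Luminescent readout of luciferin formed from 25 uM Luciferin-PPXE (KM level) by 20 nM CYP3A4 in 200 mM KPO4, with 60 min NADPH-driven reaction at room temperature after 10 min compound exposure. Ketoconazole (57 uM) defined 100% inhibition.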
# [6] = measured here: cell count channel max response
# [7] = measured here: lipid channel max response
Structure (SMILES),Potency [1],Potency [2],Potency [3],"activity change, negative = inhibition [4]","max response [4, 6] [%]","max response [4, 7] [%]",Potency [5]
COc1ccc2c(c1)CCC1C2CC[C@@]2(C)C(O)CCC12 (stereo not given in full),inactive,inactive,inactive,6.39% (inactive),9.55,16.1,
CO[C@@]1(NC(=O)CSCC#N)C(=O)N2C(C(=O)O)=C(CSc3nnnn3C)CSC21 (stereo not given in full),inactive,inactive,inactive,5.21% (inactive),4.52,12.5,
CC1(C)CCC[C@]2(C)C3CC(=O)O[C@@]3(C)CC[C@H]12 (stereo not given in full),,,,5.49% (inactive),5.53,11.1,inactive
C=CC1=C(C)/C(=C/c2[nH]c(Cc3[nH]c(/C=C4\NC(=O)C(C)=C4C=C)c(C)c3CCC(=O)O)c(CCC(=O)O)c2C)NC1=O,inactive,,inactive,-0.375% (inactive),3.69,3.49,
O=c1[nH]c(=O)n(C2CC(O)C(CO)O2)cc1F (stereo not given),inactive,inactive,inactive,3.4% (inactive),3.49,8.27,
CCCCCc1c2c(cc(O)c1C(=O)O)OC(=O)c1c(cc(OC)cc1C(=O)CCCC)O2,,inactive,inactive,7.58% (inactive),12.3,21.9,inactive
CC[C@@H]1OC(=O)[C@@H](C)[C@H](O[C@H]2C[C@@](C)(OC)[C@@H](O)[C@H](C)O2)C(C)[C@H](O[C@H]2O[C@@H](C)C[C@@H](N(C)C)[C@@H]2O)[C@@](C)(O)C[C@H](C)C(=O)[C@@H](C)[C@H](O)[C@@]1(C)O (stereo not given in full),,,,6.26% (inactive),3.51,7.04,inactive
NC(C(=O)NC1C(=O)N2C(C(=O)O)=C(Cl)CSC12)c1ccccc1 (stereo not given),,inactive,inactive,8.35% (inactive),18.8,24.9,inactive
O=c1c(O)c(-c2ccccc2)oc2ccccc12,,inactive,inactive,0.0192% (inactive),-10,-11.2,inactive
C=CCCCCCCCCCCCC(O)CC(O)CO (stereo not given) (tested in a mixture with another compound),inactive,,inactive,11.1% (inactive),1.75,15.4,
CC(C)CCCC(C)C1CCC2C3=CC[C@@H]4CC(O)CC[C@@]4(C)C3CC[C@]21C (stereo not given in full),inactive,inactive,inactive,-3.72% (inactive),6.46,4.39,
O=c1cc(-c2ccc(O)cc2)oc2cc(OC3OC(CO)C(O)C(O)[C@H]3O[C@@H]3OC[C@@](O)(CO)C3O)cc(O)c12 (stereo not given in full),inactive,inactive,inactive,1.57% (inactive),23.4,26.6,
CC(C)=CC1C(CO)C1(C)C (stereo not given),inactive,,inactive,4.52% (inactive),11.9,18.1,
C=CCCCCCCCCCCCC(O)CC(O)COC(C)=O (stereo not given),,inactive,inactive,12.3% (inactive),4.88,15.5,inactive
Cc1cn(C2CC(N=[N+]=[N-])C(CO)O2)c(=O)[nH]c1=O (stereo not given),,inactive,inactive,9.63% (inactive),4.71,18.1,
CC(=O)OC[C@@]1(O)C[C@]23CCC4c5ccoc5CC[C@@]4(C)C2CCC1C3 (stereo not given in full),,inactive,inactive,6.91% (inactive),7.17,15.2,inactive
CC(=O)OC1CCC2(C)C3=C(CCC2C1(C)C)[C@]1(C)CCC(C(C)CCC=C(C)C)[C@]1(C)CC3 (stereo not given in full),,inactive,inactive,-0.993% (inactive),20.7,23.4,inactive
C=CCCCCCCCCCCC/C=C/C(O)COC(C)=O (stereo not given),,,inactive,8.71% (inactive),8.46,19.5,inactive
CCC(C)C(=O)OC1CC(C)C=C2C=CC(C)C(CCC3CC(O)CC(=O)O3)C21 (stereo not given),,inactive,inactive,5.56% (inactive),0.727,5.38,
CC1(C)OC2CC3C4CCC5=CC(=O)CCC5(C)C4(F)C(O)CC3(C)[C@]2(C(=O)CCl)O1 (stereo not given in full),,inactive,inactive,8% (inactive),13.8,26.2,inactive
